Laboratory results from ChEMBL document CHEMBL1157539, “Thousands of chemical starting points for antimalarial lead identification” (Nature, 2010).

Legend:
Format in all cases: functional
[1] = test system: Plasmodium falciparum; test: GSK_TCMDC: Inhibition of Plasmodium falciparum 3D7 in whole red blood cells, using parasite LDH activity as an index of growth. Test compounds present at 2uM
[2] = test system: Plasmodium falciparum; test: GSK_TCMDC: Inhibition of Plasmodium falciparum Dd2 in whole red blood cells, using parasite LDH activity as an index of growth. Test compounds present at 2uM
[3] = test system: HepG2; test: GSK_TCMDC: Percent inhibition of human HepG2 cell line. Test compounds present at 10uM.

| Compound | Inhibition [1] | Inhibition [2] | Inhibition [3] |
| --- | --- | --- | --- |
| Cl.Fc1cccc(COc2ccc(Nc3ncnc4sc(C#C[C@H]5CCCN5)cc34)cc2F)c1 | 98% | 17% | 13% |
| Cc1ccccc1C1CCN(C2CCC(NC(=O)c3csc(-c4cccc(Cl)c4)n3)CC2)CC1 (centres undefined) | 85% | 42% | 33% |
| CC[C@H]1CN(Cc2ccccc2Br)CC[C@H]1CCCc1ccnc2ccc(O)cc12 | 86% | 2% | 12% |
| Nc1ncc(-c2ccc(Cl)c(Cl)c2)c(N)n1 | 94% | 0% | 65% |
| CN(CCc1ccccn1)Cc1ccc(-c2ccc(-c3nc4ccccc4[nH]3)s2)cc1 | 100% | 48% | 29% |
| CCc1ccc(C2CCN(CCCCNC(=O)c3ccc(NC(=O)c4ccc(Cl)cc4)cc3)CC2)cc1 | 100% | 63% | 15% |
| Cc1ccc2[nH]c(-c3cc(-c4ccc(CO)cc4)cnc3N)nc2c1.O=C(O)C(F)(F)F | 95% | 6% | 52% |
| COc1ccc(CN(C)CCCOc2ccc(NC(=O)c3cccc4c(=O)c5cccc(F)c5[nH]c34)cc2)cc1OC | 100% | 96% | 6% |
| COc1cc2nc(N3CCC(CNC(=O)c4ccc(-c5ccc(-c6noc(C)n6)cc5)cc4)CC3)nc(N)c2cc1OC | 98% | 100% | 96% |
| O=C(NCc1cccc2ccccc12)c1ccc(CNC2CCN(Cc3ccccc3)CC2)cc1.O=C(O)C(F)(F)F | 100% | 88% | 15% |
| CC(C)CCCC(C)(C)NC[C@@H](O)[C@H](Cc1ccccc1)NC(=O)c1cc(NC(C)C)cc(N2CCCCS2(=O)=O)c1.O=CO | 98% | 98% | 2% |
| COc1cc2nccc(Nc3ccc4c(cnn4Cc4ccccc4F)c3)c2cc1OC.Cl | 100% | 91% | 55% |
| NS(=O)(=O)c1ccc(CNc2ccc3ncc(-c4ccc(Cl)cc4)n3n2)cc1 | 96% | 99% | 26% |
| O=C(NCc1ccc(Cl)cc1)c1ccc(CN2CCCN(CC3CCCCC3)CC2)cc1.O=C(O)C(F)(F)F | 84% | 5% | 18% |
| c1cncc(CN2CCN(Cc3ccc(-c4ccc(-c5nc6ccccc6[nH]5)s4)cc3)CC2)c1 | 97% | 34% | 32% |
| O=C(Nc1cccc(Cl)c1)N[C@H]1CCN(Cc2ccc(OCCCN3CCCCC3)cc2)C1 | 99% | 0% | 15% |
| COc1ccc2nccc([C@@H](O)CN3CCC(NCCOc4cccc(C(F)(F)F)c4)CC3)c2c1.O=C(O)C(=O)O | 100% | 74% | 16% |
| CCNC(=O)c1ccc2c(c1)c(C)c(C)n2Cc1ccc(F)cc1 | 93% | 91% | 25% |
| CN1CCN(c2ccnc3ccc(NC(=O)Cc4ccc(OCc5ccccc5)cc4)cc23)CC1 | 100% | 89% | 6% |
| Cc1cc2ncc(C(N)=O)c(Nc3ccc(N4CCOCC4)cc3)c2cc1S(C)(=O)=O.Cl | 100% | 96% | 0% |
| O=C(CCc1c[nH]cn1)Nc1cccc(-c2cccc(-c3nc4cc(C(F)(F)F)ccc4[nH]3)c2)c1 | 100% | 99% | 17% |
| CC(=O)Nc1ccc(S(=O)(=O)NC2=NC(=N)N(OCc3ccc(Cl)c(Cl)c3)C(C)(C)N2)cc1 | 93% | 98% | 44% |
| CCCCCCCN1CCC(CC(=O)Nc2ccnc3ccc(OC)cc23)CC1 | 97% | 52% | 15% |
| Cc1ccc(Nc2nccc(NCC(O)c3ccc(C(F)(F)F)cc3)n2)cc1 (centres undefined) | 100% | 100% | 53% |
| CC[C@H](C)CNCc1ccc(OCc2cccc(COc3ccc(CNC[C@@H](C)CC)cc3I)c2)c(I)c1.Cl | 99% | 60% | 99% |
| Cc1cc(N[C@@H](CC(C)C)C(=O)NCCc2ccccc2)nc(NCCc2ccc(F)cc2)n1.O=C(O)C(F)(F)F | 98% | 53% | 12% |
| Cc1cccc2nc(-c3ccc(-c4ccc(CN5CC(C)OC(C)C5)cc4)cc3)[nH]c12.O=C(O)C(F)(F)F (centres undefined) | 97% | 96% | 37% |
| CC(C)COc1ccc(Cl)cc1Nc1nc(-c2nc3ccccc3[nH]2)cs1.Cl | 96% | 29% | 2% |
